Experimental findings from the supplement of paper PMC10849652 are described below.

Compound in the test: c1cn2cc(-c3ccc4cn[nH]c4c3)nc(Nc3ccc(N4CCOCC4)cc3)c2n1 [entospletinib]
Briefly: log2 fold change, soluble protein after heating vs DMSO (PISA); higher = thermal stabilisation; K562 cells, 10 uM, 30 min; active = over 0.2 and 3.5 SD of the protein, either way, in both replicates (recomputed). In a few lines: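 For each measurement, 10 μM compound was applied for 30 min to K562 cells at 2×10^6 cells/mL. Aliquots were heated for 3 min across 48°C-58°C, pooled, and extracted in PBS with 0.5% NP-40 at 4°C; the supernatant after 21,000xg for 90 min was soluble protein. This was quantified by TMTpro 16plex LC-MS/MS with channel sums equalised, and thermal stability was reported relative to control samples from duplicates, on a log2 fold-change scale.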

Targets with a hit are over-represented here; the source holds about 7,900 in all. About 0.6% of all pairs of compound and target were hits. Values without a mark were called inactive.

UniProt O14796, sequence (O14796 whole entry, looked up): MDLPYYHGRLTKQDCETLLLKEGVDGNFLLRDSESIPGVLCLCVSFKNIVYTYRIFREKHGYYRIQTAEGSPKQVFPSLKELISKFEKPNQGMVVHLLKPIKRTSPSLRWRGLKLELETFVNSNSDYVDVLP
UniProt Q5T8P6, sequence (Q5T8P6 whole entry, looked up): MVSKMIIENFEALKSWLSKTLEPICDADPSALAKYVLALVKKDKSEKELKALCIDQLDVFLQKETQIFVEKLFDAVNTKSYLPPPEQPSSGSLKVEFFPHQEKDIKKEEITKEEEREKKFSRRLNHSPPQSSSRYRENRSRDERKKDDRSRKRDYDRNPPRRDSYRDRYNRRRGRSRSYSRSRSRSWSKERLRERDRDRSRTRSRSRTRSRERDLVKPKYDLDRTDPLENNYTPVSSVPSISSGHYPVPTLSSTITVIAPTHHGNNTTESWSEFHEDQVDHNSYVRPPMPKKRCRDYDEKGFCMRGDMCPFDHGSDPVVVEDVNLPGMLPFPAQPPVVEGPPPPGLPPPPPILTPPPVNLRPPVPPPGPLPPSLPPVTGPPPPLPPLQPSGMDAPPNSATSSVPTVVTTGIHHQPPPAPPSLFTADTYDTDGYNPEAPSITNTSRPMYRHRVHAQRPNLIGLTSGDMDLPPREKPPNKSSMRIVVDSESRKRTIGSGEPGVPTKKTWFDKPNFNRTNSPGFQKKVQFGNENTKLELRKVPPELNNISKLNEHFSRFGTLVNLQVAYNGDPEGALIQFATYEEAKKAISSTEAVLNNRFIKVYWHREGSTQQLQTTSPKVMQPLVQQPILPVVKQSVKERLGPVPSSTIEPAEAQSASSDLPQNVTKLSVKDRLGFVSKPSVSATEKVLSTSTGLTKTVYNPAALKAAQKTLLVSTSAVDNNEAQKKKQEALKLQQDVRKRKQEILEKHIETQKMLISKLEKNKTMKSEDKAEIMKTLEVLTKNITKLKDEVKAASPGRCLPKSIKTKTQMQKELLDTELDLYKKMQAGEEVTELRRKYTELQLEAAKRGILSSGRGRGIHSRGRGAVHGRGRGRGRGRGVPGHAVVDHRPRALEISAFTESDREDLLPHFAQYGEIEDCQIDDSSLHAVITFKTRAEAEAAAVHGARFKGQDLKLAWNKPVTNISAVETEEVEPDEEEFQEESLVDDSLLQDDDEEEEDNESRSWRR
UniProt Q9BY42, sequence (Q9BY42 whole entry, looked up): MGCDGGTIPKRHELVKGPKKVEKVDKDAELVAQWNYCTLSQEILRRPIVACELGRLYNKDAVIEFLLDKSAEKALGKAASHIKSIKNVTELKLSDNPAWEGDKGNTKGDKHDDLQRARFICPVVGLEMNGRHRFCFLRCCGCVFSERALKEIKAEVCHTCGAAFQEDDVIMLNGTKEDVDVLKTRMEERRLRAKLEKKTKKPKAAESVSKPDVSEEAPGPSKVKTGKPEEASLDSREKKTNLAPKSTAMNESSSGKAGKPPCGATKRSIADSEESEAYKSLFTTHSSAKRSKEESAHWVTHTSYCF
UniProt Q9HB40, sequence (Q9HB40 whole entry, looked up): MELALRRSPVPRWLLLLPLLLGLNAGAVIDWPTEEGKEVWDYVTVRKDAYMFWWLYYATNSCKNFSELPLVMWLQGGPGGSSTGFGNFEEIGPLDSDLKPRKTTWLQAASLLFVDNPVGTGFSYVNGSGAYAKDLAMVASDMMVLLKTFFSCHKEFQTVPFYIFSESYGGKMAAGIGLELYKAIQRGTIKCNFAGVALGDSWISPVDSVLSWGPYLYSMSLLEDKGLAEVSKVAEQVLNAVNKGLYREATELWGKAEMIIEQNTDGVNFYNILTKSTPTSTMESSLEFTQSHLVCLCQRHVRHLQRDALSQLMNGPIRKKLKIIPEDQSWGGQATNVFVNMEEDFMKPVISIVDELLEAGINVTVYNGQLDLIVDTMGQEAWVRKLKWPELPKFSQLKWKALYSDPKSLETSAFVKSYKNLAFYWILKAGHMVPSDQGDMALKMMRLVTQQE
UniProt Q8TC12, sequence (Q8TC12 whole entry, looked up): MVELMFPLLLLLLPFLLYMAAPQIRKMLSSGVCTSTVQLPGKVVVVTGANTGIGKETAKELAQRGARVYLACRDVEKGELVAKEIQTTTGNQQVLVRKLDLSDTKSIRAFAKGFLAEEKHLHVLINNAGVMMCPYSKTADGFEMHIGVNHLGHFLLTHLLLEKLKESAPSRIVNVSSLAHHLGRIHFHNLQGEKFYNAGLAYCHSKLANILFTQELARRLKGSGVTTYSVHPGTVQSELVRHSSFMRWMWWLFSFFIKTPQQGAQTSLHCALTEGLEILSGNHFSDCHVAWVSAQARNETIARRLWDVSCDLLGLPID
UniProt Q96ER3, sequence (Q96ER3 whole entry, looked up): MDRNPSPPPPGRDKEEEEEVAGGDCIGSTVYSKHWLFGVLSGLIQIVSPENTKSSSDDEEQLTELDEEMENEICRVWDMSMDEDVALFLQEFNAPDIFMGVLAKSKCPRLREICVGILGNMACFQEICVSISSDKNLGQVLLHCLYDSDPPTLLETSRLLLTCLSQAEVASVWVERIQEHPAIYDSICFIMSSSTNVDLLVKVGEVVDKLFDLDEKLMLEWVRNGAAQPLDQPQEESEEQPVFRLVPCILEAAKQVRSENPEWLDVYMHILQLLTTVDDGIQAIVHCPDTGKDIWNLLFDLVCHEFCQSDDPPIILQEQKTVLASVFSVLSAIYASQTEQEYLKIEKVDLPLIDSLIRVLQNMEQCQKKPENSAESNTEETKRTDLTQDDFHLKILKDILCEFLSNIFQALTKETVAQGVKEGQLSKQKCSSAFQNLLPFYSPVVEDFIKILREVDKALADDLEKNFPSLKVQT
UniProt Q06609, sequence (Q06609 whole entry, looked up): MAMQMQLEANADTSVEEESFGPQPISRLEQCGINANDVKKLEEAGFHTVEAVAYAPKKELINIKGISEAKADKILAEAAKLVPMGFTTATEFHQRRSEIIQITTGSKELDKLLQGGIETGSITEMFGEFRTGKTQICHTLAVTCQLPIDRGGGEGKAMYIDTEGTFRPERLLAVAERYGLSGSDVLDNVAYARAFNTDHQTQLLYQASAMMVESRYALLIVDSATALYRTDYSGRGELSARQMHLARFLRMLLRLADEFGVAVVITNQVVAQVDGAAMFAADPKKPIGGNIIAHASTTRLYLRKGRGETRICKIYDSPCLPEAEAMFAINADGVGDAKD
UniProt Q15382, sequence (Q15382 whole entry, looked up): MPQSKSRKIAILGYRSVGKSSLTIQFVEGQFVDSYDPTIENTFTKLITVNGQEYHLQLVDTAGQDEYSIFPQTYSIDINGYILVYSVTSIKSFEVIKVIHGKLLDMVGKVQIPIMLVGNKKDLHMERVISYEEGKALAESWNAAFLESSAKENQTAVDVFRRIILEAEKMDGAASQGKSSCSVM
UniProt Q96GF1, sequence (Q96GF1 whole entry, looked up): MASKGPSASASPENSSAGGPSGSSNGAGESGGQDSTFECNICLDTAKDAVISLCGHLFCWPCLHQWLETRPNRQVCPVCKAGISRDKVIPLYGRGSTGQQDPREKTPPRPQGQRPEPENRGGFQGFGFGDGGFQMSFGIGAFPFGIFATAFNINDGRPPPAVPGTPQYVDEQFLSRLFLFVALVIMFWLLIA
UniProt Q15418, sequence (Q15418 whole entry, looked up): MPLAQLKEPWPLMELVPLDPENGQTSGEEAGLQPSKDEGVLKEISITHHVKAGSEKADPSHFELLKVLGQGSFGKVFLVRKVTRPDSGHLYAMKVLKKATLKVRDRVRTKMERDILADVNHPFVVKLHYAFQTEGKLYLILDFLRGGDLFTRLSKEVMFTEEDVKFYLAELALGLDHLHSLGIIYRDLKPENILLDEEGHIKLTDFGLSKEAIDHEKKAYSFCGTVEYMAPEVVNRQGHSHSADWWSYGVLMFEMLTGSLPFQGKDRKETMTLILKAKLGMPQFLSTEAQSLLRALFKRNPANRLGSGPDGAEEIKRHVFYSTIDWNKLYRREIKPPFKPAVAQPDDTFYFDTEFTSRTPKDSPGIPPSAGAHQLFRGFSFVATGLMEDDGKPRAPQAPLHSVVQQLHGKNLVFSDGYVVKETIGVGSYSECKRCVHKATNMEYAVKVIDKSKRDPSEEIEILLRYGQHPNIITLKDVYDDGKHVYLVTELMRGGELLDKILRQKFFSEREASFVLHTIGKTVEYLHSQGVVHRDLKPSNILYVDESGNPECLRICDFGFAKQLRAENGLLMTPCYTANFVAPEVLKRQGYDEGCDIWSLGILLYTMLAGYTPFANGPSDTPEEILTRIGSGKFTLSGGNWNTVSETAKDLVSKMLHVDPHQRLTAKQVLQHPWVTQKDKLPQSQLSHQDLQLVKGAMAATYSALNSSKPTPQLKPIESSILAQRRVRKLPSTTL
UniProt P51148, sequence (P51148 whole entry, looked up): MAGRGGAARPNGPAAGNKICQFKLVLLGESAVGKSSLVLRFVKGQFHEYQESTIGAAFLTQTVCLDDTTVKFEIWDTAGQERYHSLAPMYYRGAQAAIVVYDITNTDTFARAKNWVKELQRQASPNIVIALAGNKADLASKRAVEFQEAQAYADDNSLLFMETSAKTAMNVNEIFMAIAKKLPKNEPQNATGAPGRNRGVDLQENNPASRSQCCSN
UniProt Q13530, sequence (Q13530 whole entry, looked up): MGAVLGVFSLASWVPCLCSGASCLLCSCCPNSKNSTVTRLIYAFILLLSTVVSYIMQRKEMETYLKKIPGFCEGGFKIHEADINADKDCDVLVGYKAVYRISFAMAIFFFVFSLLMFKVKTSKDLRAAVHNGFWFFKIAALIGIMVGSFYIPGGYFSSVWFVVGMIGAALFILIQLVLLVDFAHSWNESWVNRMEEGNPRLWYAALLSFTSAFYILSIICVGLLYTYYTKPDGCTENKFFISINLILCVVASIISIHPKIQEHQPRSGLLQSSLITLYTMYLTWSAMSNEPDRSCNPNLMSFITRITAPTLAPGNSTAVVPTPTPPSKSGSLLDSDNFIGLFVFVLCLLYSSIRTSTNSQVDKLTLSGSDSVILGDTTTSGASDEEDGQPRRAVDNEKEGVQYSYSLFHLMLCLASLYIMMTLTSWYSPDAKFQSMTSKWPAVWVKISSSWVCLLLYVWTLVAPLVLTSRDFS
UniProt P60602, sequence (P60602 whole entry, looked up): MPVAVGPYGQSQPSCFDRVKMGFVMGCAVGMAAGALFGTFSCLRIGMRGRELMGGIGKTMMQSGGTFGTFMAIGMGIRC

As for SHCBP1 (UniProt Q8NEM2), the log2 fold change was 0.039.
To RAC3 (UniProt P60763) belongs 0.071; to SASH1 (UniProt O94885), 0.053; to RCC1 isoform 2 (UniProt P18754), -0.022.
To SAAL1 (UniProt Q96ER3) belongs 0.093; to RIC8A isoform 3 (UniProt Q9NPQ8), 0.095.
RAB5C isoform 2 (UniProt P51148): the log2 fold change was -0.006.
Consider RIOK3 (UniProt O14730), for which the log2 fold change is -0.001.
In the case of SERINC3 (UniProt Q13530), the log2 fold change is 0.01.
For the target RDH11 (UniProt Q8TC12), the log2 fold change was 0.082.
For ROCK1 (UniProt Q13464) the value was -0.009; for RICTOR isoform 3 (UniProt Q6R327), 0.01; for SETMAR (UniProt Q53H47), 0.075.
For SGPL1 (UniProt O95470) the value was -0.017; for RDH13 (UniProt Q8NBN7), -0.009.
For SCO2 (UniProt O43819) the value was -0.118; for RPS15 (UniProt P62841), 0.186.
Regarding SH2D1B (UniProt O14796), the log2 fold change is -0.372.
For RPS6KA1 isoform 2 (UniProt Q15418) the value was 0.026; for RBM33 (UniProt Q96EV2), 0.
For RNPEP (UniProt Q9H4A4) the value was 0.004.
As for RNPS1 (UniProt Q15287), the log2 fold change is 0.064.
Consider RSRC1 (UniProt Q96IZ7), for which the log2 fold change is 0.076.
To RPS12 (UniProt P25398) belongs 0.055.
For the target RAP1GDS1 isoform 5 (UniProt P52306), the log2 fold change was -0.025.
On to RPS20 isoform 2 (UniProt P60866), for which the log2 fold change was 0.064.
To RSPRY1 (UniProt Q96DX4) belongs -0.023; to SENP6 (UniProt Q9GZR1), -0.005; to RRP36 (UniProt Q96EU6), 0.118.
As for ROMO1 (UniProt P60602), the log2 fold change was 0.045.
To RPS18 (UniProt P62269) belongs 0.094.
RCOR3 isoform 3 (UniProt Q9P2K3): the log2 fold change is -0.088.
RPS16 (UniProt P62249): the log2 fold change was 0.074.
For RHEB (UniProt Q15382) the value was -0.073.
To RECQL (UniProt P46063) belongs 0.012.
For RPL38 (UniProt P63173) the value was -0.014; for RPP25L (UniProt Q8N5L8), 0.066; for RUFY1 (UniProt Q96T51), 0.042.
With SLC12A9 (UniProt Q9BXP2), the log2 fold change was -0.021.
For RAVER1 (UniProt E9PAU2) the value was 0.073; for RAB9A (UniProt P51151), -0.015; for SCCPDH (UniProt Q8NBX0), 0.076.
Turning to RAD50, A0A494C0Y7, the log2 fold change was -0.108.
Regarding SERPINA7 (UniProt P05543), the log2 fold change is 0.273.
For the target RPS25 (UniProt P62851), the log2 fold change was 0.075.
For REL (UniProt Q04864) the value was 0.054; for SCYL3 isoform 2 (UniProt Q8IZE3), -0.09.
RAB3IL1 (UniProt E9PK89): the log2 fold change is -0.039.
To RHOXF2 (UniProt Q9BQY4) belongs 0.062; to SELENOH (UniProt Q8IZQ5), -0.143; to SEMG2 (UniProt Q02383), -0.048.
To SIRT2 (UniProt Q8IXJ6) belongs -0.047.
For RPS27A (UniProt P62979) the value was 0.222.
On to SESN2 (UniProt P58004), for which the log2 fold change is 0.167.
For RAB33B (UniProt Q9H082) the value was -0.018; for RSRC2 (UniProt Q7L4I2), 0.019.
For RNF185 (UniProt Q96GF1) the value was 0.128.
Consider RNF187 (UniProt Q5TA31), for which the log2 fold change is 0.027.
For RBM25 (UniProt P49756) the value was -0.078; for SCPEP1 (UniProt Q9HB40), 0.004.
For the target RSF1 (UniProt Q96T23), the log2 fold change is 0.052.
RBM8A (UniProt Q9Y5S9): the log2 fold change was 0.061.
To SART3, A0A499FI31 belongs 0.023.
To RBM26 isoform 2 (UniProt Q5T8P6) belongs -0.021.
For RDH10 (UniProt Q8IZV5) the value was 0.03; for RRAGC (UniProt Q9HB90), 0.021; for RETSAT (UniProt Q6NUM9), -0.006.
As for RTF2 (UniProt Q9BY42), the log2 fold change was -0.069.
To RAD51 (UniProt Q06609) belongs -0.127; to RALGPS2 (UniProt Q86X27), -0.153; to SLC1A3 (UniProt P43003), 0.028.
To RHOA (UniProt P61586) belongs 0.054; to SDHAF4 (UniProt Q5VUM1), -0.018; to SEH1L isoform 1 (UniProt Q96EE3), 0.007.
As for RPS5 (UniProt P46782), the log2 fold change is 0.037.
